Only some compounds are listed: those with a hit (about 11% of all), similar ones and a draw of the others.
USP30 block: inhibitors of human USP30 deubiquitinase; hit rate 5.3% among 47,000; AID 1645860; Q70CQ3; inhibition, % at 25 µM; purified USP30, Ub-rhodamine cleavage fluorescence
USP28 block: inhibitors of human USP28 deubiquitinase; purified USP28, Ub-rhodamine cleavage fluorescence, 30 min; inhibition, % at 25 µM; hit rate 3% among 47,000; AID 1645857
USP17 inh: inhibitors of human USP17 deubiquitinase. inhibition, % at 50 µM. A8MUK1. hit rate 6.5% among 47,000. purified USP17, Ub-rhodamine cleavage fluorescence, 3 h. AID 1645855
* hit, by the source's call. No stated cut-off is given here; in the data, active means inhibition above about 30%; inactive means the rest.

Screening COc1ccc(C2(C(=O)N3CCC[C@@H]3Cn3nnc4c(=O)[nH]c(C)nc43)CCCC2)cc1 returned USP30 block -10.9, USP28 block -9.1 and USP17 inh -12.9.
For CCc1ccc(Nc2nc3ccncc3n(Cc3ccccc3)c2=O)cc1 the results were USP30 block 5.8, USP28 block -9.3 and USP17 inh -4.5.
CC(C)(C)c1nc(CN2CCOC(Cn3cccn3)C2)no1 (stereo unspecified) was read as USP30 block 5.9, USP28 block 4.2 and USP17 inh 5.4.
O=C(Nc1nnc(-c2cccs2)o1)C(c1ccccc1)c1ccccc1 was read as USP30 block 44.5*, USP28 block 14.4 and USP17 inh 18.6.
`O=C(C1CN(Cc2cccnc2)Cc2ccnn2C1)N1CCOCC1` (stereo unspecified) gave USP30 block 18.8, USP28 block 2.3 and USP17 inh 8.4.
`CCOc1nccnc1NC1CCN(C(=O)Cc2ccsc2)CC1` gave USP30 block 11.4, USP28 block 0.6 and USP17 inh 0.0.
For Cc1ccccc1Cc1nc(-c2ccc(=O)[nH]c2)no1 the results were USP30 block -1.3, USP28 block 84.2* and USP17 inh 2.6.
`CC(=O)N1CCCc2cc(S(=O)(=O)NCc3ccc4c(c3)OCO4)ccc21` gave USP30 block 23.8, USP28 block 9.6 and USP17 inh 2.2.
For CN1C(=O)c2cccnc2Sc2cc(NC(=O)CCc3ccccc3)ccc21 the results were USP30 block -50.1, USP28 block 7.1 and USP17 inh -8.5.
`O=C(NCC1CC1)C1CN(Cc2ccncc2)Cc2ccnn2C1` (stereo unspecified) gave USP30 block -10.8, USP28 block -6.8 and USP17 inh -22.9.
For Cc1ccc(C(=O)Nc2ccc(C)n(CC(=O)N3CCN(C)CC3)c2=O)cc1 the results were USP17 inh 5.4.
O=C(NC1CCN(Cc2ccccc2)CC1)c1ccc(Cn2c(=O)c3ccccc3n(Cc3ccccc3F)c2=O)cc1 was read as USP30 block 34.0*, USP28 block 13.1 and USP17 inh 15.7.
For CCC(=O)Nc1ccc2c(c1)nc(CCN1CCCCC1)n2C the results were USP30 block -17.3, USP28 block -2.1 and USP17 inh -83.2.
`COc1ccccc1Nc1cc(C)nc2nc(-c3ccco3)nn12` gave USP30 block -32.3, USP28 block -4.1 and USP17 inh 40.8*.
Cc1cc(C)c(S(=O)(=O)N2CCC(C(=O)OC(C)C(=O)Nc3ccccc3-c3ccccc3)CC2)c(C)c1 (stereo unspecified) was read as USP30 block -3.7, USP28 block 2.7 and USP17 inh -1.7.
Cc1nc(SCc2cccc(Cl)c2)c2c(=O)n(C)c(=O)n(C)c2n1 was read as USP30 block 2.7, USP28 block -5.2 and USP17 inh 6.1.
`CCOC(=O)C1C(=O)NC(c2ccccc2)=NC1c1ccc(C(F)(F)F)cc1` (stereo unspecified) gave USP30 block 41.0*, USP28 block 13.5 and USP17 inh 20.9.
For CO[C@H]1/C=C/[C@@](C)(O)/C=C/C(=O)O[C@H](C)[C@@H](C)CC/C=C/1C the results were USP30 block 39.5*, USP28 block 5.4 and USP17 inh -0.9.
O=C1C(NS(=O)(=O)Cc2cc(F)cc(F)c2)CCN1c1ccc(F)cc1 (stereo unspecified) was read as USP30 block 26.7, USP28 block 11.0 and USP17 inh 21.3.
`Cc1nn(-c2cccc(C(F)(F)F)c2)c2c1C(c1ccccc1)N1C=C(Cl)C=C(Cl)C1=N2` (stereo unspecified) gave USP30 block -88.2, USP28 block -10.4 and USP17 inh 34.9*.
`Cn1c(CNS(=O)(=O)c2ccc(Cl)cc2)nnc1SCc1cccc(C(F)(F)F)c1` gave USP30 block -0.8, USP28 block 6.8 and USP17 inh -15.2.
For O=C(Nc1ccc(Cl)cc1F)c1cc(-c2ccncc2)n[nH]1 the results were USP30 block 74.0*, USP28 block 24.9 and USP17 inh 66.9*.
For CN1CCCc2cc(C(CNC(=O)c3c(F)cccc3F)N3CCCC3)ccc21 (stereo unspecified) the results were USP30 block -118.5, USP28 block -38.5 and USP17 inh -38.2.
For CCn1ccc(C(=O)N2CCC3(CC2)Nc2cccnc2NC3=NCc2ccccc2)n1 the results were USP30 block -350.7, USP28 block -118.6 and USP17 inh -77.3.
`CCC1(c2ccccc2)NC(=O)N(CC(=O)N(c2ccccc2)C(C)C)C1=O` (stereo unspecified) gave USP30 block 36.9*, USP28 block 15.8 and USP17 inh 12.8.
`CN(C)c1cnc(-n2cc(NC(=O)c3cccc(C#N)c3)cn2)nc1` gave USP30 block -271.9, USP28 block -41.1 and USP17 inh 11.7.
For CCN1C(=O)CCC12CCCN(C(=O)Cc1ccncc1)C2 (stereo unspecified) the results were USP30 block 19.2, USP28 block 14.0 and USP17 inh 9.3.
Screening Cc1ccc(C(=O)NCc2ccc(N3CCOCC3)nc2)cc1F returned USP30 block -4.4, USP28 block -6.0 and USP17 inh -30.3.
`O=C(NCc1ccc(Cl)c(Cl)c1)c1cc(S(=O)(=O)N2CCC3(CC2)OCCO3)ccc1F` gave USP30 block 21.7, USP28 block 35.7* and USP17 inh 1.3.

Screening results as filed in PubChem.
